Article PMC7862700, “An all-to-all approach to the identification of sequence-specific readers for epigenetic DNA modifications on cytosine”

Columns and labels:
Experiment in all cases: DAPPL (digital affinity profiling via proximity ligation, sequencing); 10 mM Tris-HCl pH 7.5, 50 mM NaCl, 1 mM DTT, 4% glycerol, room temperature, 30 min; GST-TFs on glutathione beads, 16-mer random dsDNA library, 0.1% formaldehyde crosslink after washing; high values mean tight binding
FLI1 = target: T1, FLI1 (Homo sapiens, UniProt Q01543 1-452); conditions: protein: recombinant; tags: N-terminal GST; dsDNA, one strand shown
T1 sequence: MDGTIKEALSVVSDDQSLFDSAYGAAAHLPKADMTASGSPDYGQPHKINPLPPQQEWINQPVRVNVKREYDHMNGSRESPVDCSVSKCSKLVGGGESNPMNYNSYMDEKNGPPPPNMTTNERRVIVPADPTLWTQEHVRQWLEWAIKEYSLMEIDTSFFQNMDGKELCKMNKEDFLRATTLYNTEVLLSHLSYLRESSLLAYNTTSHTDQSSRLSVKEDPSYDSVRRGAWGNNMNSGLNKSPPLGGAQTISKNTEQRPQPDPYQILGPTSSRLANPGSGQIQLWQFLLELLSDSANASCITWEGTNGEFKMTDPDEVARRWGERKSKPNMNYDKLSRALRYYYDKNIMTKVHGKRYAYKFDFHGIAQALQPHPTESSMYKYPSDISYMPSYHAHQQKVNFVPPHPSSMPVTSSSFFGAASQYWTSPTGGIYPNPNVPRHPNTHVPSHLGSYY
Summary of the method: (§1)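 A tag-only sample was pooled with DNA-barcoded human transcription factors that had been expressed in yeast as GST fusions and captured on glutathione beads. The pools were incubated for 30 min at room temperature with 200 nmole of a random double-stranded 16-mer DNA library in Tris/NaCl/DTT/glycerol buffer, then washed, crosslinked with 0.1% formaldehyde, proximity-ligated (BsaI/T4 ligase, 1 h, 37 °C), PCR-amplified and sequenced on an Illumina NextSeq500. Binding signal is each hexamer's read frequency for a factor divided by its frequency for the tag-only sample.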

ELK1 = target: T2, ELK1 (Homo sapiens, UniProt P19419 1-428); conditions: protein: recombinant; tags: N-terminal GST; dsDNA, one strand shown
T2 sequence: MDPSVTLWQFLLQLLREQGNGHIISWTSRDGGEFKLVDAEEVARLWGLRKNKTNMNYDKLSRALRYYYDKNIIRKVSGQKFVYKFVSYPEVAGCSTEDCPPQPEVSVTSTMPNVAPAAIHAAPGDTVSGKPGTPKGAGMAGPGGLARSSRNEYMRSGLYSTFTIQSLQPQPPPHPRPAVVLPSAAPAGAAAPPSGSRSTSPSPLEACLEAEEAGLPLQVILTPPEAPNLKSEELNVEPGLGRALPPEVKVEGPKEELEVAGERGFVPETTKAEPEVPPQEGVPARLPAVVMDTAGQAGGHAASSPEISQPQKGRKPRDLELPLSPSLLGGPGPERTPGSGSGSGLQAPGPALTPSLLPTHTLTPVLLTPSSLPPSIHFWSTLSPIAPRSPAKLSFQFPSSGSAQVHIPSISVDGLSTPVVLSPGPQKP
Summary of the method: as §1

GABPA = target: T3, GABPA (Homo sapiens, UniProt Q06546 1-454); conditions: protein: recombinant; tags: N-terminal GST; dsDNA, one strand shown
T3 sequence: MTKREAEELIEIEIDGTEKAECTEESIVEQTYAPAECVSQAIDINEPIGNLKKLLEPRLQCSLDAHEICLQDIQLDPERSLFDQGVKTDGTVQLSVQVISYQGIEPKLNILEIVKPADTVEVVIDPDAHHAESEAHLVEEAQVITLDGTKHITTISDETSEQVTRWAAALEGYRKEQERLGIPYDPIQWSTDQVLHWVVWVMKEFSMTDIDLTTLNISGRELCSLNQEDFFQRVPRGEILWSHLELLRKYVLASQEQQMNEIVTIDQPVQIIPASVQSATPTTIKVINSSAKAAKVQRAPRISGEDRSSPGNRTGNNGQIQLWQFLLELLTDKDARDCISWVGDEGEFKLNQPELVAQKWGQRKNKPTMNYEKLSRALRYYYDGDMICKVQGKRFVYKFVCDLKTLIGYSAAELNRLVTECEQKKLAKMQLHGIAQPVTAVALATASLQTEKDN
Summary of the method: as §1

ERG = target: T4, ERG (Homo sapiens, UniProt P11308 1-479); conditions: protein: recombinant; tags: N-terminal GST; dsDNA, one strand shown
T4 sequence: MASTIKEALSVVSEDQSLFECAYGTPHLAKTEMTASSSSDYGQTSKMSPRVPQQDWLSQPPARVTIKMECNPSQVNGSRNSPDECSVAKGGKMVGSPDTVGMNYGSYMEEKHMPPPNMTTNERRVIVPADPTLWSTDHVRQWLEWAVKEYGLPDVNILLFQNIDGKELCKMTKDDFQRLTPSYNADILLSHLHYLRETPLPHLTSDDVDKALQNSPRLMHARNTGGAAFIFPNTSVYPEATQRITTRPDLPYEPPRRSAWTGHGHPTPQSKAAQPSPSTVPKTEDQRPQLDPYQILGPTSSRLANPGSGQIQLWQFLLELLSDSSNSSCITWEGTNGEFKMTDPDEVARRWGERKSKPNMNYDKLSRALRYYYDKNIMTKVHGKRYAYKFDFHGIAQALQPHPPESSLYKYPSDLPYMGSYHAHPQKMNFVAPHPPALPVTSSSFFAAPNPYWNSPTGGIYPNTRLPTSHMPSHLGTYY
Summary of the method: as §1

ELF1 = ELF1 (Homo sapiens, UniProt P32519 1-619); conditions: protein: recombinant; tags: N-terminal GST; dsDNA, one strand shown
Summary of the method: as §1

EHF = target: T5, EHF (Homo sapiens, UniProt Q9NZC4 1-300); conditions: protein: recombinant; tags: N-terminal GST; dsDNA, one strand shown
T5 sequence: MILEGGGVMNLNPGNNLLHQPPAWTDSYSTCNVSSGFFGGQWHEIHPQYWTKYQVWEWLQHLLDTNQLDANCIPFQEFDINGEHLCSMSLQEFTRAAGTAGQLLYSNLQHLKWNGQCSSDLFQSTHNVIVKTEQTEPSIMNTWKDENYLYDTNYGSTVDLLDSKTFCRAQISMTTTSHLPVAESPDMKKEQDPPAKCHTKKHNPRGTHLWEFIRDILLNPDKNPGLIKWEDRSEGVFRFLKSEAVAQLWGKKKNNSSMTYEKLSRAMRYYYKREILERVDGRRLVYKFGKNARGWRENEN
Summary of the method: as §1

SPI1 = SPI1 (Homo sapiens, UniProt P17947 1-270); conditions: protein: recombinant; tags: N-terminal GST; dsDNA, one strand shown
Summary of the method: as §1

SPIB = SPIB (Homo sapiens, UniProt Q01892 1-262); conditions: protein: recombinant; tags: N-terminal GST; dsDNA, one strand shown
Summary of the method: as §1

ELK3 = target: T6, ELK3 (Homo sapiens, UniProt P41970 1-407); conditions: protein: recombinant; tags: N-terminal GST; dsDNA, one strand shown
T6 sequence: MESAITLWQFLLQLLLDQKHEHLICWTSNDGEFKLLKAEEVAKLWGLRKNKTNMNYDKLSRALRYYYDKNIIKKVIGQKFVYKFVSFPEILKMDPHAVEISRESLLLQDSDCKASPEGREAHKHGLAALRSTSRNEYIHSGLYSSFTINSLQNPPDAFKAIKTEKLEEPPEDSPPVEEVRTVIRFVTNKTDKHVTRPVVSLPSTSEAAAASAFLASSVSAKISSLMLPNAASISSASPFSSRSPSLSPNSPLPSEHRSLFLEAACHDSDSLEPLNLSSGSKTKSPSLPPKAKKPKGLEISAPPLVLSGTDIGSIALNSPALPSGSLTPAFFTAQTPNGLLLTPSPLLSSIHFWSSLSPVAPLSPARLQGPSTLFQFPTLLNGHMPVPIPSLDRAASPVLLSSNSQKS
Summary of the method: as §1

FEV = target: T7, FEV (Homo sapiens, UniProt Q99581 1-238); conditions: protein: recombinant; tags: N-terminal GST; dsDNA, one strand shown
T7 sequence: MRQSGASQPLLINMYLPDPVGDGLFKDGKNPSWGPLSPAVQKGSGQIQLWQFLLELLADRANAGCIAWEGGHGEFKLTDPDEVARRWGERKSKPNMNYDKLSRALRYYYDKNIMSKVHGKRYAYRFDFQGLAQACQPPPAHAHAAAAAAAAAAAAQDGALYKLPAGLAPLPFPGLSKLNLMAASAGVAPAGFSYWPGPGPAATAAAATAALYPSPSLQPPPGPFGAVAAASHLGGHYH
Summary of the method: as §1

ETV5 = ETV5 (Homo sapiens, UniProt P41161 1-510); conditions: protein: recombinant; tags: N-terminal GST; dsDNA, one strand shown
Summary of the method: as §1

HSF1 = HSF1 (Homo sapiens, UniProt Q00613 1-529); conditions: protein: recombinant; tags: N-terminal GST; chain copies: 3; dsDNA, one strand shown
Summary of the method: as §1

SPIC = target: T8, SPIC (Homo sapiens, UniProt Q8N5J4 1-248); conditions: protein: recombinant; tags: N-terminal GST; dsDNA, one strand shown
T8 sequence: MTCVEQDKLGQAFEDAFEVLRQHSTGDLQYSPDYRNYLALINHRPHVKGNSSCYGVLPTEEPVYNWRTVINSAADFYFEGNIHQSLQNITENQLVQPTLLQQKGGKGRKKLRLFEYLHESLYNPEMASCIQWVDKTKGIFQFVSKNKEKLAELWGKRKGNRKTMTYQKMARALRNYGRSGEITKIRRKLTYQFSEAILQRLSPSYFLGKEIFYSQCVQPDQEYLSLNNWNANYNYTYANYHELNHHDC
Summary of the method: as §1

ELF4 = ELF4 (Homo sapiens, UniProt Q99607 1-663); conditions: protein: recombinant; tags: N-terminal GST; dsDNA, one strand shown
Summary of the method: as §1

ELK4 = target: T9, ELK4 (Homo sapiens, UniProt P28324-2 1-405); conditions: protein: recombinant; tags: N-terminal GST; dsDNA, one strand shown
T9 sequence: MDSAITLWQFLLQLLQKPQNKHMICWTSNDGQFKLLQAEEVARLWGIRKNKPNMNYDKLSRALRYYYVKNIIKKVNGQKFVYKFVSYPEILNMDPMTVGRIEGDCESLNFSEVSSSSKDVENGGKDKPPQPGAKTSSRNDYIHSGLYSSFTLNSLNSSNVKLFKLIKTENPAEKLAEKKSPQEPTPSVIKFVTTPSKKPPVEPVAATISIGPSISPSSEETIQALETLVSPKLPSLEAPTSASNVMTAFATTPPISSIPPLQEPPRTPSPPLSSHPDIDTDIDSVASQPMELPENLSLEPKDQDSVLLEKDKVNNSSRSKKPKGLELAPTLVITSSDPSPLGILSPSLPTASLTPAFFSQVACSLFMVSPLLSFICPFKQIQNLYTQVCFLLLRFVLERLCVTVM
Summary of the method: as §1

ETV2 = target: T10, ETV2 (Homo sapiens, UniProt O00321 1-342); conditions: protein: recombinant; tags: N-terminal GST; dsDNA, one strand shown
T10 sequence: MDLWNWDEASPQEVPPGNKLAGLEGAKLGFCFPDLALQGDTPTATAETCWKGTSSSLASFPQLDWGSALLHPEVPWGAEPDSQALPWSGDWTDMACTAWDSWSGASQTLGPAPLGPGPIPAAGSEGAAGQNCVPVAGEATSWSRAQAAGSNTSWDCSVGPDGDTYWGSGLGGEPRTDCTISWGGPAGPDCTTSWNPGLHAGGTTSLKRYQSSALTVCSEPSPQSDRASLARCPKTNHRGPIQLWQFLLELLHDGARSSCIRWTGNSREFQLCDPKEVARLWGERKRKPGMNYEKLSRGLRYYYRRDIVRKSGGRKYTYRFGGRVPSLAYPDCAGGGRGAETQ
Summary of the method: as §1

ELF3 = target: T11, ELF3 (Homo sapiens, UniProt P78545 1-371); conditions: protein: recombinant; tags: N-terminal GST; dsDNA, one strand shown
T11 sequence: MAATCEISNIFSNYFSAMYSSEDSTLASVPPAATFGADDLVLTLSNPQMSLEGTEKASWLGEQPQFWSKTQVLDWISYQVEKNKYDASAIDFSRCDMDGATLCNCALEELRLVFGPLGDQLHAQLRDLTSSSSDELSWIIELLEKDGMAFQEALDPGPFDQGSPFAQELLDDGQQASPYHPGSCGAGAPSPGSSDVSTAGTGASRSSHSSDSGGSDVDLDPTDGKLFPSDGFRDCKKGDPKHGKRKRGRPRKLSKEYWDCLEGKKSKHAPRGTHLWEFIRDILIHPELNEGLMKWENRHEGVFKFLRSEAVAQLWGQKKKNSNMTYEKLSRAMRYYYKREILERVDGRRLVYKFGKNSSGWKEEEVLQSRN
Summary of the method: as §1

CRX = CRX (Homo sapiens, UniProt O43186 1-299); conditions: protein: recombinant; tags: N-terminal GST; dsDNA, one strand shown
Summary of the method: as §1

ETV1 = ETV1 (Homo sapiens, UniProt P50549 1-477); conditions: protein: recombinant; tags: N-terminal GST; dsDNA, one strand shown
Summary of the method: as §1

Sequence of ELF1 (P32519 whole entry): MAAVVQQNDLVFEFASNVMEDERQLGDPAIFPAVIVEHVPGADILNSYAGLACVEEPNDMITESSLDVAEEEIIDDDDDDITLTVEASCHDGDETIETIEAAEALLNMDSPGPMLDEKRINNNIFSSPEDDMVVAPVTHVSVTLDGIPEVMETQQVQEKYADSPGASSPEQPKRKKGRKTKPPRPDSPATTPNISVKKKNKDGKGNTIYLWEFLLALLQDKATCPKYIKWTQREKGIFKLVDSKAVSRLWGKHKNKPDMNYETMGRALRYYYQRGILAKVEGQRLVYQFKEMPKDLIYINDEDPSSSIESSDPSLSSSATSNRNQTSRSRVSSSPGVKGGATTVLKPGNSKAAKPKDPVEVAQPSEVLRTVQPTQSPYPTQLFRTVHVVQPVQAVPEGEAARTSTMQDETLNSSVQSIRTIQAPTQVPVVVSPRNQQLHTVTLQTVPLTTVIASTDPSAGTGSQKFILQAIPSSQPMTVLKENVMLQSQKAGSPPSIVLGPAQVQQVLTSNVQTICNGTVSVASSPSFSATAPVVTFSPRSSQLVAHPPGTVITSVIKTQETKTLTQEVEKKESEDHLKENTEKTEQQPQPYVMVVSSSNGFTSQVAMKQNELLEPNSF
Sequence of ELF4 (Q99607 whole entry): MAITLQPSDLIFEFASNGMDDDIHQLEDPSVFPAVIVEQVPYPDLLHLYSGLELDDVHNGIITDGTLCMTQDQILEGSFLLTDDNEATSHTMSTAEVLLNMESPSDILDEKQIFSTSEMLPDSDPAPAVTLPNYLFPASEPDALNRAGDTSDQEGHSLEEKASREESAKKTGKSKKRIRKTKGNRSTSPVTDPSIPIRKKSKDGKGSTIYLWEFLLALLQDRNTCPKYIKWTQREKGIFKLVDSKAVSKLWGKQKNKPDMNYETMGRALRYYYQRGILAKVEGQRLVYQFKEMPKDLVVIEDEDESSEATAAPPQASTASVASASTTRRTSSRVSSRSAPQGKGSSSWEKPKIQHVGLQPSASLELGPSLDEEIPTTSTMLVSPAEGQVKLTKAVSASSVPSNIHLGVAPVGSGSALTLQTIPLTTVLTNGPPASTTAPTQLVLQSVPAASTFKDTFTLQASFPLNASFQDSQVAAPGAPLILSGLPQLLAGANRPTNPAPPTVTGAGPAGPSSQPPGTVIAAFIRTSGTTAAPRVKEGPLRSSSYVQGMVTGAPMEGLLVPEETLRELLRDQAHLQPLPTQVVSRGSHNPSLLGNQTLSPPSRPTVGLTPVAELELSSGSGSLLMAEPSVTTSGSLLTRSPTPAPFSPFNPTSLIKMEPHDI
Sequence of CRX (O43186 whole entry): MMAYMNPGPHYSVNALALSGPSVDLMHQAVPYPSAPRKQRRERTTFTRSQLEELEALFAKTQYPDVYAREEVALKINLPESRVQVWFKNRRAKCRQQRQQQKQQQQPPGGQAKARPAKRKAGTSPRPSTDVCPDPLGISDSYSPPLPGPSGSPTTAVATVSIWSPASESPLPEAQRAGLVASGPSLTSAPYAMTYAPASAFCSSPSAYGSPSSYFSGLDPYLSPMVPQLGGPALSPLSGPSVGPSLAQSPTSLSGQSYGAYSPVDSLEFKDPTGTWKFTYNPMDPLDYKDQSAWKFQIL
Sequence of ETV5 (P41161 whole entry): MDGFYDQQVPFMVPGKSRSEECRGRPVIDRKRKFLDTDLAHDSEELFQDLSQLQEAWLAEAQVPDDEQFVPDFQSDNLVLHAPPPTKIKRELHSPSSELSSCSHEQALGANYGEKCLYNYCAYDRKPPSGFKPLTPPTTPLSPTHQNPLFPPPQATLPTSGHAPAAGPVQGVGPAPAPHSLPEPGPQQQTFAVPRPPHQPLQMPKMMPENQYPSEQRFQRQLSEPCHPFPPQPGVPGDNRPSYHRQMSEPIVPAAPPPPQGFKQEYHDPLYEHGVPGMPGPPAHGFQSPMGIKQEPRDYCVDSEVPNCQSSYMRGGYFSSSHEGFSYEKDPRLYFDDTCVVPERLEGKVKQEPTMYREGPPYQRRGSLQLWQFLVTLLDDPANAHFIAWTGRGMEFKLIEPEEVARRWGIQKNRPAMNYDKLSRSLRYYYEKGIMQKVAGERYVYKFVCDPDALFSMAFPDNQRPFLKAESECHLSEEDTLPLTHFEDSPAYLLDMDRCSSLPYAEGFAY
Sequence of SPIB (Q01892 whole entry): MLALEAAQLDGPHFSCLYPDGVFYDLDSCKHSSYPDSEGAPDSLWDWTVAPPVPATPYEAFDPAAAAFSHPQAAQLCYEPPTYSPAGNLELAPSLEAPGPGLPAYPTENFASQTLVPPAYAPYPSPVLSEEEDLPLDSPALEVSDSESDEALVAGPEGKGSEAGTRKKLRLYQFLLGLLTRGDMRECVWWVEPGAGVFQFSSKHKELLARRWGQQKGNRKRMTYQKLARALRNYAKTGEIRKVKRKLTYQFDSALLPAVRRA
Sequence of ETV1 (P50549 whole entry): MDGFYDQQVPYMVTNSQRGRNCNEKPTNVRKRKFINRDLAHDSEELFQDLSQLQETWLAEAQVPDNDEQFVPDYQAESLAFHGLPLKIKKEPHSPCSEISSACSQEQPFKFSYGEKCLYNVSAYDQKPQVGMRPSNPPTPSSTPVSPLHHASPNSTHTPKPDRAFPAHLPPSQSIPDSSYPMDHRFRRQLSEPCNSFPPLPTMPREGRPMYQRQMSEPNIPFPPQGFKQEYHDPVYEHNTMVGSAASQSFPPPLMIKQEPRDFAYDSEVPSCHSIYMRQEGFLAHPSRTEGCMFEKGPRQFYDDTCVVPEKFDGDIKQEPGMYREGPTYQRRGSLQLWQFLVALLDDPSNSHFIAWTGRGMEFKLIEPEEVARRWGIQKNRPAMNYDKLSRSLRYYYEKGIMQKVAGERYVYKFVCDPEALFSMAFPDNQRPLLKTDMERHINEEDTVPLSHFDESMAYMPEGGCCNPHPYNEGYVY
Sequence of HSF1 (Q00613 whole entry): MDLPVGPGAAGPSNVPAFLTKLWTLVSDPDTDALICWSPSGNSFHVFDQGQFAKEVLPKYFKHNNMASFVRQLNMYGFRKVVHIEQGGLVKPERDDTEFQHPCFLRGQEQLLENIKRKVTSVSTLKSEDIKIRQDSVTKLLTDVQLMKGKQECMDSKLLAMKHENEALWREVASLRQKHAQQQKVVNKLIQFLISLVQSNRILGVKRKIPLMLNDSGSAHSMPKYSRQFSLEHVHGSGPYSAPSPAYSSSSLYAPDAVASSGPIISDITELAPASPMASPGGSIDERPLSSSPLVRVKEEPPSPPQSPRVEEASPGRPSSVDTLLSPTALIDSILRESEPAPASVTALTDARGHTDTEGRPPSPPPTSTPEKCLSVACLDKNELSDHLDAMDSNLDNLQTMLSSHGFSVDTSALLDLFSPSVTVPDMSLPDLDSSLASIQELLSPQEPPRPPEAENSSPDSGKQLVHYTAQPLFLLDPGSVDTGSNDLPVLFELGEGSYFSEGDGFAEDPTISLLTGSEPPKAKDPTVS

TTCGGT
binding signal (FLI1): 1.06 fold enrichment (6-mer frequency, TF over GST control)
binding signal (ELK1): 1.09 fold enrichment (6-mer frequency, TF over GST control)
binding signal (GABPA): 1.13 fold enrichment (6-mer frequency, TF over GST control)
binding signal (ERG): 1.1 fold enrichment (6-mer frequency, TF over GST control)
binding signal (ELF1): 1.14 fold enrichment (6-mer frequency, TF over GST control)
binding signal (EHF): 1.23 fold enrichment (6-mer frequency, TF over GST control)
binding signal (SPI1): 1.2 fold enrichment (6-mer frequency, TF over GST control)
binding signal (SPIB): 1.16 fold enrichment (6-mer frequency, TF over GST control)
binding signal (ELK3): 1.22 fold enrichment (6-mer frequency, TF over GST control)
binding signal (FEV): 1.16 fold enrichment (6-mer frequency, TF over GST control)
binding signal (ETV5): 1.23 fold enrichment (6-mer frequency, TF over GST control)
binding signal (HSF1): 1.22 fold enrichment (6-mer frequency, TF over GST control)
binding signal (SPIC): 1.34 fold enrichment (6-mer frequency, TF over GST control)
binding signal (ELF4): 1.17 fold enrichment (6-mer frequency, TF over GST control)
binding signal (ELK4): 1.21 fold enrichment (6-mer frequency, TF over GST control)
binding signal (ETV2): 1.13 fold enrichment (6-mer frequency, TF over GST control)
binding signal (ELF3): 1.04 fold enrichment (6-mer frequency, TF over GST control)
binding signal (CRX): 1 fold enrichment (6-mer frequency, TF over GST control)
binding signal (ETV1): 1.23 fold enrichment (6-mer frequency, TF over GST control)
